# Bioassay records: PubChem, National Center for Advancing Translational Sciences (NCATS)
# This is a sample that favours compounds with a hit; in the whole collection about 8.7% have one here.
# 12-LOX inh: inhibitors of human 12S-lipoxygenase ALOX12. 580,000 compounds, 1.1% hits. P18054. purified 12hLO, xylenol orange hydroperoxide absorbance. Potency, µM (series often up to 108 µM), actives largely listed as inhibitors
#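 Purified human 12hLO (150 nM final) in 25 mM Hepes, 0.01% Triton X-100, pH 7.0 was preincubated 15 min at room temperature with compound. Then 40 uM arachidonic acid was added, 30 min. Hydroperoxide was read by Fe-XO absorbance ratio 573/405 nm.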
# HP1b chromo inh: blocks HP1-beta chromodomain binding to methylated histone tails | P83916 | Potency, µM (series often up to 114 µM), usual class: inhibitors | AlphaScreen HP1-beta / biotin-H3K9me3 peptide binding | 390,000 compounds, 0.56% hits; note: nearly all actives have a fitted effect of over 70% in size
#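 AlphaScreen: HP1-beta (50 nM) preformed 30 min with biotin-H3(1-18)K9me3 peptide (50 nM) in PBS pH 7.4, 0.01% Tween-20. Compound added for 30 min at RT, then streptavidin donor/nickel chelate acceptor beads (10 ug/mL) for 30 min.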
# BAZ2B inh: blocks human BAZ2B | AlphaScreen BAZ2B-H3K14Ac peptide displacement | Potency, µM (highest dose often 114 µM), usual class: inhibitors | 360,000 compounds, 4.4% hits; note: nearly all actives have a fitted effect of over 60% in size
#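 Complex of BAZ2B and biotin-H3K14Ac (50 nM apiece) forms over 30 min at RT, then faces library compounds up to 110 uM for another 30 min; AlphaScreen beads added, 20 min dark incubation, luminescence read.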
# Sfp inh: Sfp phosphopantetheinyl transferase inhibition; Potency, µM, hits mostly inhibitors; 310,000 compounds, 3.5% hits; AID 1490; Q9F4F7; Biochemical Sfp PPTase activity, qHTS;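 note: the enzyme is Sfp with the accession as filed and its product quenches rhodamine fluorescence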
#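 After 15 min at room temperature with compound, 15 nM Sfp received 5 uM rhodamine-CoA plus 12.5 uM BHQ-2-ybbR (50 mM Hepes pH 7.6, 10 mM MgCl2). Rate came from the fluorescence difference over 30 min, ex 525/em 598 nm.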
# G9a inh: G9a (human) methyltransferase inhibition; G9a H3K9 monomethylation, AlphaScreen, 2 h; Potency, µM (top dose mostly 102 µM), actives largely listed as inhibitors; 350,000 compounds, 8.8% hits; note: nearly all actives have a fitted effect of over 75% in size
#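 G9a (20 nM) preincubated 15 min RT with compounds, then 500 nM biotinylated H3K9 peptide and 20 uM SAM added; 2 h RT reaction. Monomethyl-H3K9 product detected by AlphaScreen with anti-H3K9me1 antibody, streptavidin donor and anti-rabbit IgG acceptor beads.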
# JMJD2A Tudor inh: blocks the human JMJD2A Tudor domain. O75164. AlphaScreen JMJD2A-Tudor / H3K4me3 peptide binding. Potency, µM (series often up to 114 µM), actives largely listed as inhibitors. 390,000 compounds, 4.4% hits; note: nearly all actives have a fitted effect of over 50% in size
# Sfp inh conf: confirmation of Bacillus subtilis Sfp PPTase inhibitors. shares compounds with Sfp inh. Sfp PPTase enzymatic assay, qHTS titration. Potency, µM (top dose mostly 114 µM), most hits filed as inhibitors. 380 compounds, 79% hits. AID 2701
# Sfp gel assay: Blocks Sfp PPTase activity, gel read-out; shares compounds with Sfp inh; purified Sfp, gel-based phosphopantetheinylation read-out; Potency, µM, usual class: inhibitors; 210 compounds, 20% hits; AID 2707;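 active = potency below 100 µM; inconclusive = dose-dependent response but potency above 100 µM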;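 note: potency is an IC50 for inhibitors of Sfp transfer activity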
# Numbers stand for hits; - = inactive; ? = inconclusive; . = no result shown; ! = a repeat was not active; [ ] = dose if it differs, or a comment. Unless noted, calls come from the whole dose curve; as a rule, active = well fitted curve in the direction sought with a large enough effect; inconclusive = small, poorly fitted or top-dose-only effect, or another doubt; inactive = no such curve, though single readings can be large; an effect the other way counts as inactive or inconclusive.
SMILES,12-LOX inh,HP1b chromo inh,BAZ2B inh,Sfp inh,G9a inh,JMJD2A Tudor inh,Sfp inh conf,Sfp gel assay
CN(CCCN1c2ccccc2CCc2ccccc21)CC(=O)c1ccc(Cl)cc1,?,.,.,50µM,?,.,37µM,-
Cc1ccc(NC(=S)NCC2CCCO2)cc1C (stereo not drawn),?,-,-,-,-,-,.,.
Cc1ccc(NC(=O)C(C)C)cc1C,-,.,.,.,.,.,.,.
CC(C)(C)c1ccc(C(=O)CCCN2CCC(OC(c3ccccc3)c3ccccc3)CC2)cc1,?,.,.,50µM,-,.,47µM,-
COC(=O)c1cccc(-n2c(CCC(=O)O)ccc2-c2cccs2)c1,-,-,71µM!,4µM,?,-[11.4 µM],21µM,?
CCC1=Nc2cc(C(=O)NCCC(C)C)ccc2Sc2ccc(Br)cc21,-,.,.,.,.,.,.,.
CN(C)CCCNC(=O)c1ccc(-c2nc(-c3ccc(Cl)cc3)cs2)cc1,?,-,-,25µM,?,-,59µM,-
O=C1CCN(C(=O)[C@@H](Cc2ccccc2)NS(=O)(=O)c2ccc3c(c2)CCC3)CCOCCN1,-,.,.,.,.,.,.,.
O=C(O)CCC(=O)Nc1sc2c(c1C(=O)Nc1ccccc1)CCCCC2,14µM!,-,-,13µM,28µM,-,15µM,.
COc1ccccc1/C=c1\sc2nc(-c3ccco3)nn2c1=O,.,50µM,35µM,2µM,20µM,18µM,42µM,?
O=C(NCc1ccco1)c1c(Cl)cccc1Cl,-,.,.,.,.,.,.,.
Cc1ccc2c(c1)CCCN2C(=O)Nc1ccc2c(c1)OCO2,-,-,?,3.2µM,?,56µM,?,-
CSC1=N/C(=C\c2ccc(C(=O)O)cc2)C(=O)S1,-,.,.,.,.,.,.,.
CC(=O)N=c1sc(S(N)(=O)=O)nn1C,-,-,-,25µM!,13µM,-,47µM,-
CCOc1ccc(NC(=O)Cc2c(C(=O)O)n(C)c3ccccc23)cc1,-,-,-,-,-,-,.,.
COc1ccc(-c2nc3ccc(C)cn3c2Nc2ccc3c(c2)OCO3)cc1,-,-,.,.,?,-,.,.
c1ccc(Cc2nn3c(COc4ccccc4)nnc3s2)cc1,?,?,-,14µM,5µM,?,19µM,.
CCOc1ccccc1CNc1ccc(O)cc1,?,?,35µM,10µM,-,56µM,11µM,-
COCCNC(=O)NC(=O)COC(=O)c1ccc2[nH]c3c(c2c1)CCCC3,-,-,-,-,-,-,.,.
CCOCc1nnc(NS(=O)(=O)c2ccc(Cl)cc2)s1,-,.,.,.,.,.,.,.
OCc1ccc(-c2nn(Cc3ccccc3)c3ccccc23)o1,?,-,40µM,4.5µM,21µM,-,15µM,.
Cn1ccnc1C(=O)N1CCCC1c1nncn1Cc1ccncc1 (stereo not drawn),-,.,.,.,.,.,.,.
Cc1cc(SCC(=O)NN)c2cc(Br)ccc2n1,-,-,?,22µM,.,-,?,.
CC(C)N(C(=O)Nc1ccc2nsnc2c1)C(C)C,?,-,-,4.5µM,.,79µM,24µM,-
C[C@@H]1CN=C2N(CCNC(=O)CCC3CCCCC3)[C@H](Cc3ccc(O)cc3)CN21,?,-,-,16µM,-[12.7 µM],50µM,?,.
SMILES,12-LOX inh,HP1b chromo inh,BAZ2B inh,Sfp inh,G9a inh,JMJD2A Tudor inh,Sfp inh conf,Sfp gel assay
CCCNc1nc2ccccc2nc1C(=O)Nc1ccc(C)cc1,-,.,.,.,.,.,.,.
C[C@](N)(Cc1ccc(O)c(O)c1)C(=O)O,?,?,16µM,13µM,0.45µM!,20µM,21µM,-
CC(=O)Nc1ccc(CN2C[C@H](O)C[C@H]2c2nc(-c3ccc(OC(F)(F)F)cc3)no2)cc1,-,.,.,.,.,.,.,.
Cc1ccc(OCC(=O)Nc2nnc(SCc3cc(=O)n4cccc(C)c4n3)s2)cc1,-,-,-,.,-,?,.,.
COc1cc(NCc2ccc3nc(N)nc(N)c3c2C)cc(OC)c1OC,?,.,.,32µM,10µM,.,37µM,.
Cc1ccc(NC(=O)CN2CCN(C(=O)CCNS(=O)(=O)c3ccc4ccccc4c3)CC2)cc1,-,.,.,.,.,.,.,.
Cc1nn2c(c1-c1ccccc1OCc1ccccc1)N(C(=O)Cc1ccccn1)CCC2,-,.,.,.,.,.,.,.
CCc1ccc(CNc2ccc(O)cc2)cc1,.,-,40µM,11µM,?,56µM,37µM,-
CS(=O)c1ccccc1O (stereo not drawn),-,-,-,-,-,-,.,.
CN=c1nc(-c2ccccc2)n(-c2ccccc2)s1,?,7.1µM,8.9µM,.,1.1µM!,22µM,0.83µM,.
Cc1ccc2c(N3CCC(CO)(CN4CCCC4)CC3)ccnc2c1C,-,.,.,.,.,.,.,.
O=C(CCC1CCCCC1)NCCN1C2=NC[C@H](Cc3ccc(O)cc3)N2C[C@H]1Cc1ccc(O)cc1,-,-,-,?,-,-,.,.
O=C(/C=C/c1ccc(Br)o1)NCc1ccccc1,-,-,?,6.3µM,.,?,17µM,-
Nc1nnc2c(n1)CCCC2,-,-,50µM,45µM,?,22µM,53µM,6.2µM
O=C(NCC1CC1)C1CCCN(c2nc3ncccc3o2)C1 (stereo not drawn),-,.,.,.,.,.,.,.
CCc1c(C)sc(NC(=O)c2ccoc2C)c1C(N)=O,11µM,28µM,?,11µM,7.1µM,56µM,8.3µM,.
O=C(C1CCN(c2nnc(-n3cccc3)s2)CC1)N1CCN(Cc2ccc3c(c2)OCO3)CC1,-,-,?,-,?,-,.,.
CN(C)C=Nc1ccccc1C1C=NNC1=O (stereo not drawn),.,.,-,18µM,40µM,.,-,.
O=C1Nc2ccc(-c3cccc(C(F)(F)F)c3)cc2C(=O)N2CCN(C(=O)c3cccs3)C[C@H]12,-,.,.,.,.,.,.,.
CC(C)C(C)NC(=O)CSc1nc2scc(-c3ccco3)c2c(=O)n1-c1ccccc1 (stereo not drawn),-,-,-,4.5µM,-[12.7 µM],-,30µM,?
CC(C)Cn1cnc2c1c(=O)n(CC(=O)N1CCc3ccccc31)c(=O)n2Cc1ccccc1,-,.,.,.,.,.,.,.
O=C(COC(=O)/C=C/c1ccco1)NCc1ccccc1Cl,-,-,-,7.9µM,45µM,-,37µM,-
CCOc1ccc2[nH]c(=O)c(C(c3nnnn3Cc3ccco3)N3CCC(C)CC3)cc2c1 (stereo not drawn),-,-,-,3.5µM,?,-,8.3µM,.
Cn1nc(CC(=O)NCC(=O)OCc2ccccc2)c2ccccc2c1=O,-,.,.,.,.,.,.,.
COc1ccc(-c2csc(Nc3ccc(C)cn3)n2)cc1,-,-,?,6.3µM,20µM,-,59µM,-
O=C(Cc1ccccc1Nc1c(Cl)cccc1Cl)OCO/N=[N+](\[O-])N1CCCC1,.,-,.,22µM,.,?,26µM,?
